MEKK2mut PB1 HTS = MEK5 binding signal on mutant MEKK2 PB1, primary screen, biochemical, multiplex bead flow cytometry, Alexa488-MEK5; AID 1530, 2009; Alexa488-MEK5 binding to MEKK2 mutant; actives 0.35% (n = 290,000); percent response, % at 10 µM; in the data active means percent response above about 24%, passing the limit was not always enough
GRK2 inh = compounds blocking aptamer binding on GRK2 – biochemical, human GRK2, bead flow cytometry, HTS, primary screen; Beta-adrenergic receptor kinase 1 (Homo sapiens), P25098; FAM-aptamer displacement from GRK2; inhibition of aptamer binding, % at 10 µM; actives 0.59% (n = 330,000); AID 488847, 2010;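 active means inhibition of aptamer binding above 40%, roughly 3 SD of noise, on plates passing a quality check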;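 further: median bead fluorescence of bound FAM aptamer so fluorescent compounds give negative values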
Target sequence (P25098 whole entry, looked up): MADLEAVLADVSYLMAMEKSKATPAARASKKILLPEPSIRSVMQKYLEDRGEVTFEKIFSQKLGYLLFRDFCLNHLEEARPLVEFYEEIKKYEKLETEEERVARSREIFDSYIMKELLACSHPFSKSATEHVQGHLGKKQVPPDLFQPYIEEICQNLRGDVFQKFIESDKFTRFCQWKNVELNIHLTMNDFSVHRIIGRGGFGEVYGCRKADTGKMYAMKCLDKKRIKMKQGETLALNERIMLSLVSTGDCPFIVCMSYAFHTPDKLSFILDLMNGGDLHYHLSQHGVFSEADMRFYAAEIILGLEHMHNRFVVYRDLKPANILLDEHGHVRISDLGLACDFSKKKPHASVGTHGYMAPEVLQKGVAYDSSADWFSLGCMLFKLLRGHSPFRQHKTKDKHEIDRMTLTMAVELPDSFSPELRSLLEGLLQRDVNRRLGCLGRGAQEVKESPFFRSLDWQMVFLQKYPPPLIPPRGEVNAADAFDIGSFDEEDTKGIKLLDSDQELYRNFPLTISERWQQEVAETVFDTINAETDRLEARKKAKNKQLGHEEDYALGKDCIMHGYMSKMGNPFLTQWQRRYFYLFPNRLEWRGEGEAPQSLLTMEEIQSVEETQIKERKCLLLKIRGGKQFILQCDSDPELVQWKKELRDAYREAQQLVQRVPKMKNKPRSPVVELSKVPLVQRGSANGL
MEKK2wt PB1 HTS = modulators of MEK5 binding to wildtype MEKK2, primary screen, biochemical, multiplex bead flow cytometry, Alexa488-MEK5. Mitogen-activated protein kinase kinase kinase 2 (Homo sapiens), Q9Y2U5. Alexa488-MEK5 binding to MEKK2 WT; actives lie on both sides. actives 1.1% (n = 290,000). binding response (% of control), % at 10 µM; in the data active means binding response below about 67% or above about 130%
B2AR ag = beta2AR agonists driving receptor internalization, primary screen, cell-based, FAP fluorogen, flow cytometry | Beta-2 adrenergic receptor (Homo sapiens), P07550 | Am2.2-beta2AR cells | response, % (test concentration not listed) | actives 0.43% (n = 340,000) | AID 504454, 2011;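 active means response above a set limit, near 3 SD of response in nonfluorescent compounds, cut at about 42% in these data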
MEKK3 PB1 HTS = modulators of MEKK3-MEK5 PB1 binding, primary screen, biochemical, wildtype MEKK3, multiplex bead flow cytometry, Alexa488-MEK5. binding response (% of control), % at 10 µM. bead-based flow cytometry, Alexa488-MEK5 binding to MEKK3; actives lie on both sides; 0 = blocked by unlabeled MEK5, 100 = vehicle. actives 1.4% (n = 290,000). Mitogen-activated protein kinase kinase kinase 3 (Homo sapiens), Q99759;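 active means binding response more than 3 SD above or below the average of its plate-row segment, actives on both sides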;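 further: Alexa488 bead fluorescence after subtracting the streptavidin-only scavenger bead signal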
MEKK2wt confirm = modulators of MEK5 binding to wildtype MEKK2, confirmation, biochemical, single concentration, multiplex bead flow cytometry. shares compounds with MEKK3 PB1 HTS. Alexa488-MEK5 binding to MEKK2 WT; actives lie on both sides. binding response (% of control), % at 10 µM. actives 2.4% (n = 5,900); in the data active means binding response below about 16% or above about 210%; inactive means in between
MEKK2mut-MEK5 = mutant MEKK2 PB1-MEK5 binding signal retest – biochemical, single concentration, multiplex bead flow cytometry, confirmation; shares compounds with MEKK3 PB1 HTS; Alexa488-MEK5 binding to MEKK2 mutant; percent response, % at 10 µM; actives 2% (n = 5,900); AID 1893, 2009; in the data active means percent response mostly above about 71%, no sharp cut-off; inactive means mostly below about 38%;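 further: higher means compound restores mutant binding toward wildtype level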
MEKK3-MEK5 inh = MEKK3 wild-type PB1 binding to MEK5, inhibitors, confirmation, biochemical, bead multiplex flow cytometry, single concentration, wildtype. shares compounds with MEKK3 PB1 HTS. Alexa488-MEK5 binding to MEKK3; hits give low values. binding response (% of control), % at 10 µM. actives 1.8% (n = 5,900). AID 1894, 2009;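 active means binding response below 72% of control, or above a set upper limit, though filed actives all read lower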;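 further: 100% = DMSO only wells and 0% = binding blocked by excess unlabeled MEK5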
* marks the source's active call; other numbers are inactive results; i = inactive; . = no result given; [ ] = remark or other dose. The list is not random: actives were taken first. Their share in the collection is about 2.9%.

SMILES | MEKK2mut PB1 HTS | GRK2 inh | MEKK2wt PB1 HTS | B2AR ag | MEKK3 PB1 HTS | MEKK2wt confirm | MEKK2mut-MEK5 | MEKK3-MEK5 inh
O=C(Nc1ccc(OC(F)F)cc1)Nc1cccc(C(F)(F)F)c1 | 17 | 1 | 209* | 8 | 113 | 115 | -1 | 93
Nc1cccc2c1C(=O)N(C(=O)c1ccco1)C2=O | -7 | 3 | 97 | 1 | 92 | . | . | .
CC(C)(C)NC(=O)NC(=O)COC(=O)Cc1coc2ccc3ccccc3c12 | 1 | 0 | 112 | -5 | 143* | 95 | -3 | 97
CS(=O)(=O)N(CC(=O)Nc1ccccc1C(=O)N1CCCC1)c1ccccc1Br | 3 | 0 | 102 | 4 | 102 | . | . | .
CC(=O)OCC(=O)C1(O)CCC2C3CCC4=CC(=O)CCC4(C)C3C(O)CC21C (configuration not stated) | . | . | . | -8 | . | . | . | .
CCCCCCCOC(=O)C[N+](C)(C)CCOC1CC2CCC1(C)C2(C)C (configuration not stated) | 38 | . | 163* | -1 | 100 | 186 | 49 | 111
COc1ccccc1C(=O)N/C(=C\c1ccc(Br)cc1)C(=O)NCCO | 6 | 0 | 126 | -9 | 129* | 106 | 9 | 106
CN(C)c1ccc(/C=C(\C#N)C(=O)Nc2nc3c(s2)CCN(Cc2ccccc2)C3)cc1 | -22 | 0 | 71*[inhibitor] | i | 97 | 98 | 7 | 106
CCCCN(C)C(=O)C1CCCN(S(=O)(=O)c2ccc3c(c2)CC(C)N3C(=O)C2CC2)C1 (configuration not stated) | 4 | 2 | 101 | -1 | 105 | . | . | .
Cc1cc([N+](=O)[O-])ccc1NC(=O)COc1nsnc1N1CCOCC1 | 3 | 2 | 100 | -15 | 101 | . | . | .
Cc1cc(Nc2ccccc2)nn1C(=O)c1ccccc1 | -3 | 2 | 97 | 0 | 99 | . | . | .
CCC(OC(=O)C1=Cc2ccccc2OC1)C(=O)NC1CCCC1 (configuration not stated) | 11 | 0 | 114 | 1 | 126* | 97 | 0 | 102
Cc1cccc(N2CC(C(=O)Nc3ccc4c(c3)OCCO4)CC2=O)c1C (configuration not stated) | -3 | 2 | 99 | -6 | 100 | . | . | .
O=C(CNc1cc(S(=O)(=O)N2CCCC2)ccc1OCC(F)(F)F)Nc1ccc(SC(F)F)cc1 | 1 | 1 | 115 | -5 | 144* | 90 | -13 | 100
COc1ccc(CC(=O)Nc2cc(C)ccn2)cc1OC | . | 0 | . | -2 | . | . | . | .
O=C(CCN1C(=O)/C(=C/c2cccs2)SC1=S)Nc1cccc(C(=O)O)c1 | 7 | 1 | 101 | -6 | 104 | . | . | .
CCn1cc(/C=C(\NC(=O)c2ccc(OC)c(OC)c2)C(=O)NCCCN2CCOCC2)c2ccccc21 | -1 | . | 104 | 0 | 101 | . | . | .
CCC(=O)Nc1cccc(NC(=O)c2cc3ccccc3o2)c1 | . | 0 | . | -7 | . | . | . | .
CC(C)C(OC(=O)C1=Cc2ccccc2OC1)C(=O)NC1CCCC1 (configuration not stated) | 3 | 0 | 109 | -10 | 131* | 83 | -8 | 96
Cc1ccc(SCCN2CCC(O)CCC2=O)cc1 (configuration not stated) | -6 | 1 | 98 | 2 | 102 | . | . | .
O=C(NCc1nc(-c2ccccc2)no1)c1cccs1 | -39 | 0 | -4.0*[inhibitor] | -5 | 0.0*[inhibitor] | 95 | 0 | 99
CN(C)CCNC(=O)c1c(NC(=O)c2ccccc2)sc2c1CCCC2 | 14 | 0 | 148* | -2 | 109 | 134 | 18 | 106
NC(=O)C1CCN(C(=O)C2CCC(=O)N(C3CCCCCC3)C2)CC1 (configuration not stated) | 9 | 2 | 107 | 0 | 104 | . | . | .
Cn1ncc2c(Nc3ccc4ccccc4c3)ncnc21 | -29 | 0 | 19*[inhibitor] | -10 | 14*[inhibitor] | 102 | -3 | 100
COc1ccc(-n2c(C)cc(/C=C3/SC(=O)N(CC(=O)N4CCOCC4)C3=O)c2C)cc1 | -2 | 4 | 101 | -10 | 97 | . | . | .
SMILES | MEKK2mut PB1 HTS | GRK2 inh | MEKK2wt PB1 HTS | B2AR ag | MEKK3 PB1 HTS | MEKK2wt confirm | MEKK2mut-MEK5 | MEKK3-MEK5 inh
O=C(CCl)N=c1sccn1Cc1ccccc1Cl | -21 | 2 | 90 | 25 | 86 | . | . | .
COc1ccc(C(=O)NNC(=O)c2ccc(C(C)(C)C)cc2)cc1 | -46 | 0 | 2.0*[inhibitor] | 1 | 1.0*[inhibitor] | 102 | -1 | 101
COC(=O)c1ccc2c(=O)n(CCCCCC(=O)NCc3ccccc3)c(=O)[nH]c2c1 | 1 | 0 | 91 | 4 | 101 | . | . | .
N#Cc1ccc2[nH]c(CO)c(-c3ccccc3)c2c1 | -21 | 3 | -13*[inhibitor] | 1 | 0.0*[inhibitor] | 106 | -2 | 106
O=C(NCC(=O)N1CCN(c2ncccn2)CC1)c1ccc(F)cc1 | . | 0 | . | -5 | . | . | . | .
Cc1nc2cc(NC(=O)N3CC4(C)CC3CC(C)(C)C4)ccc2n1C (configuration not stated) | -29 | 1 | -2.0*[inhibitor] | -9 | 2.0*[inhibitor] | 106 | 4 | 101
Cc1ccc(NC(=O)CCNS(=O)(=O)c2ccccc2)c(C(=O)c2ccccc2)c1 | 1 | 0 | 110 | 5 | 138* | 100 | 2 | 104
CCCCCc1ccc(OCCCC[n+]2ccccc2)c(CCCCC)c1 | 28 | 0 | 164* | 12 | 105 | 158 | 25 | 111
CCOc1cc2[nH]c(=S)n(Cc3ccc(C(=O)NCC(OC)OC)cc3)c(=O)c2cc1OCC | 6 | 3 | 99 | 2 | 102 | . | . | .
CC(=O)Nc1cc(NC(C)=O)ncn1 | 9 | 4 | 57 | -8 | 48*[inhibitor] | 99 | -6 | 100
CCOCCCNC(=O)C(NC(=O)c1ccc2c(c1)OCO2)c1ccccc1 (configuration not stated) | -14 | 2 | 54 | 1 | 43*[inhibitor] | 105 | 2 | 105
CCOC(=O)c1ccc(N2C(=O)CC(NNC(=O)c3ccc(Br)s3)C2=O)cc1 (configuration not stated) | -2 | 0 | 101 | -3 | 97 | . | . | .
Cc1cc(-c2onc(C)c2C(=O)O)no1 | -4 | 1 | 97 | 3 | 95 | . | . | .
CC(=O)N(CCc1ccccc1C)Cc1cc2cc(C)ccc2[nH]c1=O | 2 | 2 | 107 | -3 | 104 | . | . | .
Cc1ccc(S(=O)(=O)N(CCCc2c(C)nc[nH]c2=O)c2ccccc2)cc1 | . | . | . | -2 | . | . | . | .

Source: PubChem
